“And” between values parts separate entries of the source, which are not always exact repeats. Identical values can stand only once. Results filed as inconclusive are left out. A call without a number means that no potency is given here. Where a structure was tested more than once in an assay, its records may differ in their call. The source made the active and inactive calls. Unless noted, calls come from the whole dose curve; as a rule, active = well fitted curve in the direction sought with a large enough effect in the repeat runs; inconclusive = weak or mixed curves; inactive = no such curve, though single readings can be large; an effect the other way counts as inactive or inconclusive.
Assays:
[1] = qHTS assay to identify aromatase inhibitors - cell viability counter screen (AID 743084);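 note: cells stimulated with testosterone during compound exposure; nearly all actives have a fitted effect of over 55% in size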; note: potency is the fitted concentration of half-maximal effect
[2] = target: Aryl hydrocarbon receptor (Homo sapiens) (UniProt P35869); test: qHTS assay to identify small molecule that activate the aryl hydrocarbon receptor (AhR) signaling pathway (AID 743085); note: nearly all actives have a fitted effect of over 15% in size; note: potency is the fitted concentration of half-maximal effect;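 for activation: HG2L7.5c1 human HepG2 liver cells with stably integrated DRE-driven firefly reporter; series mostly up to about 70 µM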
Aryl hydrocarbon receptor (Homo sapiens), sequence (P35869 whole entry, looked up): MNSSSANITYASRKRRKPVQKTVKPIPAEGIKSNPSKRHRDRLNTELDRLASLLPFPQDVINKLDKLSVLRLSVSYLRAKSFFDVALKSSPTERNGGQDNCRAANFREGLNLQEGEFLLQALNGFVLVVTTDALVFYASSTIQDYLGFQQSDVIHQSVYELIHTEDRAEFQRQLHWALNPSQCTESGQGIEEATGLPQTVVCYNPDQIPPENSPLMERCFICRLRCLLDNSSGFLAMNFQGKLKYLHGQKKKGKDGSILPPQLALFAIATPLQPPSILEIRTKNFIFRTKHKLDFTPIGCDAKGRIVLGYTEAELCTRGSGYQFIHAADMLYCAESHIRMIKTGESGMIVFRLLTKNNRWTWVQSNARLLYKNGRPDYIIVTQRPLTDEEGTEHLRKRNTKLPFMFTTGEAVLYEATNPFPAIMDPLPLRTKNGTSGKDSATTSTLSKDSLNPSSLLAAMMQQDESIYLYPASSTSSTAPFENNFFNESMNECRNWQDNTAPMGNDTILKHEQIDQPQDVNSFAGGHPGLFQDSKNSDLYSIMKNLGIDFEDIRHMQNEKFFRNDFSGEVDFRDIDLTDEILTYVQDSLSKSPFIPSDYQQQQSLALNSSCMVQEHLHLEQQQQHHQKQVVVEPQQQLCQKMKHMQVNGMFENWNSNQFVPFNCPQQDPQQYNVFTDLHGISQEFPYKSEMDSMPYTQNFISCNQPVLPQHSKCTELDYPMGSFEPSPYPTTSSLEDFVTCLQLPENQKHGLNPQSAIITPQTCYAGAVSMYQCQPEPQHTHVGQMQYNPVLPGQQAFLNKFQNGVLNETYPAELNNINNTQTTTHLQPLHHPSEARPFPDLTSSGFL
Method in brief: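 HepG2 cells stably carrying a 20-DRE firefly luciferase reporter (HG2L7.5c1) treated with compound for 24 hr at 37C. Luciferase read by ONE-Glo luminescence, with CellTiter-Fluor viability read first.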

[3] = qHTS assay to identify small molecule that activate the aryl hydrocarbon receptor (AhR) signaling pathway - cell viability counter screen (AID 743086); note: nearly all actives have a fitted effect of over 45% in size; note: potency is the fitted concentration of half-maximal effect
Method in brief: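 HepG2-AhR-luc (HG2L7.5c1) cells, 4000/well, were preincubated 5 h at 37C, exposed to compound in qHTS format for 24 hr at 37C, then given CellTiter-Fluor for 30 min; viability was read as fluorescence in the reporter wells.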

[4] = target: Peroxisome proliferator-activated receptor gamma (Homo sapiens) (UniProt P37231); test: qHTS assay to identify small molecule agonists of the peroxisome proliferator-activated receptor gamma (PPARg) signaling pathway (AID 743094; active = well fitted activation curve with a large enough effect in the signal ratio in the repeat runs, not every such curve was filed as active; the % refers to the signal ratio)
Peroxisome proliferator-activated receptor gamma (Homo sapiens), sequence (P37231 whole entry, looked up): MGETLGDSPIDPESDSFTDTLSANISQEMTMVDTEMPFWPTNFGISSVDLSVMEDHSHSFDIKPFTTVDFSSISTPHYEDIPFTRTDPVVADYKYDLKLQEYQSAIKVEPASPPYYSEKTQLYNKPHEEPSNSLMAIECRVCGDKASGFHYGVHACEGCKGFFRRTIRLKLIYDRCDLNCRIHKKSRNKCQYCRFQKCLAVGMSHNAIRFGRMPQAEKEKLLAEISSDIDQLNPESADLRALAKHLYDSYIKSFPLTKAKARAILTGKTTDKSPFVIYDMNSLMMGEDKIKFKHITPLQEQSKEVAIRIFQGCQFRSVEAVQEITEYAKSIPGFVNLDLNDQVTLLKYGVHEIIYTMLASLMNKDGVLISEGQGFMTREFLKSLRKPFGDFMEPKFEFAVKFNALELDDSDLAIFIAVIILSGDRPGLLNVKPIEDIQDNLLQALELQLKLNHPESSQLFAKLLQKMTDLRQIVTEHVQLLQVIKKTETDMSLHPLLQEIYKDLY
Method in brief: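 Following 5 h plating at 37C, PPARg-bla HEK293H cells receive compound or DMSO for 17 h; fluorescence intensity is recorded after LiveBLAzer B/G loading for 1 h at room temperature.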

[5] = qHTS assay to identify small molecule antagonists of the peroxisome proliferator-activated receptor gamma (PPARg) signaling pathway - cell viability counter screen (AID 743194); note: nearly all actives have a fitted effect of over 55% in size
Method in brief: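 PPARg-UAS-bla HEK293H cells were plated, rested 5 h at 37 C, then treated with compounds plus rosiglitazone (50 nM final) for 17 h at 37 C; viability was then read by CellTiter-Glo luminescence after 30 min at room temperature.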

[6] = qHTS assay for small molecule agonists of the antioxidant response element (ARE) signaling pathway (AID 743202; active = well fitted activation curve with a large enough effect in the signal ratio in the repeat runs, not every such curve was filed as active; the % refers to the signal ratio; note: potency is the fitted concentration of half-maximal effect)
Method in brief: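 Compounds delivered in DMSO to ARE-bla HepG2 cells (2,000 cells/well, pre-incubated 5 h) and left 16 h at 37 C. LiveBLAzer B/G FRET substrate then added for 2 h at RT before fluorescence reading.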

[7] = qHTS assay for small molecule agonists of the antioxidant response element (ARE) signaling pathway - cell viability counter screen (AID 743203; calls by dose curve; note: nearly all actives have a fitted effect of over 55% in size)
Method in brief: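 Compounds in DMSO were pinned onto ARE-bla HepG2 cells plated 5 hrs earlier at 2,000 cells/well. Sixteen hours later at 37C/5% CO2, CellTiter-Glo was added and luminescence measured after 30 min at room temperature.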

[8] = qHTS assay for small molecule activators of the heat shock response signaling pathway - cell viability counter screen (AID 743209); note: nearly all actives have a fitted effect of over 50% in size
Method in brief: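 Counter screen for cytotoxicity in HeLa HSE-bla reporter cells. Treatment was 5 h at 37 C; viability was detected by luminescent ATP assay (CellTiter-Glo) in the same wells as the beta-lactamase read.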

[9] = qHTS assay for small molecule activators of the heat shock response signaling pathway (AID 743210; active = well fitted activation curve with a large enough effect in the signal ratio in the repeat runs, with a control signal flat, not every such curve was filed as active; the % refers to the signal ratio;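 note: HeLa cells with beta-lactamase reporter driven by heat shock elements; series mostly up to about 63 µM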)
Method in brief: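 Reporter gene assay: HeLa cells stably bearing an HSE-bla construct, compound treatment 5 h at 37 C, LiveBLAzer substrate 2.5 h at RT, fluorescence intensity.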

[10] = target: Peroxisome proliferator-activated receptor gamma (Homo sapiens) (UniProt P37231); test: qHTS assay to identify small molecule antagonists of the peroxisome proliferator-activated receptor gamma (PPARg) signaling pathway (AID 743191; calls by dose curve; note: series mostly up to about 63 µM; nearly all actives have a fitted effect of over 30% in size)
Method in brief: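 GeneBLAzer PPARg UAS-bla HEK293H cells carrying a UAS-driven beta-lactamase reporter were plated at 3000 cells/well, preincubated 5 h at 37C, then given compound for 17 h at 37C; LiveBLAzer B/G FRET substrate was read after 1 h at room temperature.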

SMILES	Potency [1]	Potency [2]	Potency [3]	outcome [4]	outcome [5]	Potency [6]	Potency [7]	outcome [8]	outcome [9]	outcome [10]
CCCCCCCC=O	inactive	inactive	inactive	inactive	inactive	inactive	inactive	inactive	inactive	
CCCCCCCCCCO	inactive	inactive	inactive		inactive	inactive	inactive	inactive	inactive	inactive
CCCCCC(=O)O	inactive	inactive	inactive	inactive	inactive	inactive	inactive	inactive	inactive	
Cc1ccc([N+](=O)[O-])cc1S(=O)(=O)O	inactive	inactive	inactive	inactive	inactive	inactive	inactive	inactive	inactive	inactive
C=CCc1ccc(OC)c(OC)c1	inactive	inactive	inactive	inactive	inactive	inactive	inactive	inactive	inactive	
COc1ccccc1OCC(O)CO (stereo not drawn)	inactive	inactive	inactive		inactive	inactive	inactive	inactive		inactive
CCNC(=S)NCC	inactive	inactive	inactive		inactive	inactive	inactive	inactive		inactive
CCNc1cccc(C)c1	inactive	inactive	inactive	inactive		inactive	inactive	inactive		inactive
C=CC(=O)OCCC(=O)O	inactive	inactive	inactive		inactive	9.69 µM (active)	inactive	inactive		inactive
CC(=O)OCc1ccco1	inactive	inactive	inactive		inactive	inactive	inactive	inactive	inactive	inactive
COc1cc(OC)c(C(=O)CCCN2CCCC2)c(OC)c1	inactive	inactive	inactive		inactive	inactive	inactive	inactive		inactive
CC(C)(Oc1ccc(CCNC(=O)c2ccc(Cl)cc2)cc1)C(=O)O	inactive	inactive	inactive		inactive	inactive	inactive	inactive		inactive
NCCCCCCN	inactive	inactive	inactive		inactive	inactive	inactive	inactive		inactive
OCc1ccccc1	inactive	inactive	inactive		inactive	inactive	inactive	inactive	inactive	inactive
C[C@]12CC[C@@H]3c4ccc(O)cc4CC[C@H]3[C@@H]1C[C@@H](O)[C@@H]2O	inactive	inactive	inactive		inactive	inactive	inactive	inactive	inactive	inactive
O=C(O)c1cc2ccccc2cc1O	inactive	60.7 µM (active) and 30.6 µM (active)	inactive		inactive	inactive	inactive	inactive		inactive
C[C@]12CCC(=O)C=C1CC[C@@H]1[C@@H]2[C@@H](O)C[C@@]2(C)[C@H]1CC[C@]2(O)C(=O)CO	inactive	inactive	inactive		inactive	inactive	inactive	inactive	inactive	inactive
CCCCCCO	inactive	inactive	inactive		inactive	inactive	inactive	inactive	inactive	inactive
CC1(C)OC[C@@H]2O[C@@]3(C(=O)O)OC(C)(C)O[C@H]3[C@@H]2O1	inactive	inactive	inactive		inactive	inactive	inactive	inactive		inactive
CC(=O)OC1CC(C)OC(C)O1 (stereo not drawn)	inactive	inactive	inactive		inactive	inactive	inactive	inactive		inactive
COc1ccc(CCC(C)=O)cc1	inactive	inactive	inactive	inactive	inactive	inactive	inactive	inactive	inactive	inactive

SMILES	Potency [1]	Potency [2]	Potency [3]	outcome [4]	outcome [5]	Potency [6]	Potency [7]	outcome [8]	outcome [9]	outcome [10]
COCCOC(=O)c1ccccc1C(=O)OCCOC	inactive	inactive	inactive		inactive	inactive	inactive	inactive	inactive	inactive
C=C(C)[C@H]1CC=C(C)C(=O)C1	inactive	inactive	inactive	inactive	inactive	inactive	inactive	inactive		
CCc1ccccc1CC	inactive	inactive	inactive		inactive	inactive	inactive	inactive	inactive	inactive
COc1ccc(N)c(C)c1	inactive	inactive	inactive		inactive	inactive	inactive	inactive		
O=S(=O)(O)c1ccc(N=Nc2c(O)ccc3cc(S(=O)(=O)O)ccc23)cc1	15.4 µM (active) and 19.3 µM (active)	inactive	13.7 µM (active) and 8.63 µM (active)		inactive	inactive	inactive	inactive	inactive	
c1ccc(Oc2ccccc2)cc1	inactive	inactive	inactive		inactive	inactive	inactive	inactive	inactive	
CC(C)=CCl	inactive	inactive	inactive		inactive	inactive	inactive	inactive		
O=C(O)/C=C/C(=O)O					inactive	inactive	inactive	inactive		
COc1ccc([N+](=O)[O-])cc1N	inactive		inactive	inactive	inactive	inactive	inactive	inactive	inactive	inactive
CCOC(=O)c1ccc(N)cc1	inactive		inactive	inactive	inactive		inactive	inactive	inactive	inactive
O=S(=O)(O)c1ccccc1	inactive	inactive	inactive		inactive		inactive	inactive		
O=C(O)c1ccccc1C(=O)O	inactive		inactive		inactive	inactive	inactive	inactive	inactive	
CC1(C)CC(N)CC(C)(CN)C1 (stereo not drawn)	inactive		inactive	inactive	inactive	inactive	inactive	inactive	inactive	inactive
CN(C)c1ccc(Cc2ccc(N(C)C)cc2)cc1	inactive		inactive	inactive	inactive	inactive	inactive	inactive		inactive
O=C(O)Cn1c(=O)n(Cc2ccc(Br)cc2F)c(=O)c2ccc(Cl)cc21		inactive			inactive	inactive	inactive	inactive	inactive	
C[Si]1(C)O[Si](C)(C)O[Si](C)(C)O[Si](C)(C)O1	inactive	inactive	inactive		inactive	inactive	inactive	inactive	inactive	
NC(=S)NNC(N)=S	inactive	inactive	inactive		inactive	inactive	inactive	inactive	inactive	inactive
CN(C)CCOC(=O)COc1ccc(Cl)cc1	inactive		inactive		inactive		inactive	inactive		inactive
CCCCOC(=O)c1ccc(N)cc1	inactive	23.7 µM (active)	inactive		inactive		inactive	inactive	inactive	
CN/C(=C\[N+](=O)[O-])NCCSCc1csc(CN(C)C)n1	inactive		inactive		inactive	inactive	inactive	inactive	inactive	inactive

SMILES	Potency [1]	Potency [2]	Potency [3]	outcome [4]	outcome [5]	Potency [6]	Potency [7]	outcome [8]	outcome [9]	outcome [10]
O=[N+]([O-])c1ccc2nc[nH]c2c1	inactive		inactive		inactive		inactive	inactive	inactive	inactive
CC(C)CC(=O)CC(C)CC(C)C (stereo not drawn)	inactive		inactive	inactive	inactive	inactive	inactive	inactive		inactive
COc1ccc(C)cc1N	inactive		inactive		inactive	inactive	inactive	inactive		inactive
Nc1ccc(Cl)c(N)c1	inactive	19.4 µM (active) and 7.7 µM (active)	inactive		inactive		inactive	inactive		
CCO[Si](CCC#N)(OCC)OCC	inactive		inactive		inactive	inactive	inactive	inactive	inactive	inactive
COCCCN	inactive		inactive		inactive	inactive	inactive	inactive	inactive	
OCc1cccc(Oc2ccccc2)c1	inactive	inactive	inactive		inactive	inactive	inactive	inactive	inactive	
Nc1nc(N)nc(-c2ccccc2)n1	inactive		inactive		inactive	inactive	inactive	inactive		inactive
CCCCCCCCCCN	inactive	inactive	inactive		inactive	inactive	inactive	inactive		
CCCCCCCCCCCCCCCC(=O)OC(C)C			inactive		inactive	inactive	inactive	inactive		
Clc1ccccn1			inactive		inactive	inactive	inactive	inactive		
CC(O)CC(C)(C)O (stereo not drawn)	inactive	inactive	inactive		inactive	inactive	inactive	inactive	inactive	
CCO[Si](CCCN)(OCC)OCC	inactive		inactive		inactive	inactive	inactive	inactive		inactive
COC(=O)CCCC(=O)OC			inactive		inactive	inactive	inactive	inactive		
N[C@H](Cc1c[nH]c2ccccc12)C(=O)O	inactive		inactive		inactive	inactive	inactive	inactive	inactive	inactive
CC(=O)CC(C)(C)O	inactive		inactive	inactive	inactive	inactive	inactive	inactive	inactive	inactive
CNC(=O)Oc1ccc2c(c1)[C@]1(C)CCN(C)[C@@H]1N2C	inactive		inactive	inactive	inactive	inactive	inactive	inactive		inactive
CC(C)CCCCCCCOC(=O)CCCCC(=O)OCCCCCCCC(C)C	inactive	inactive	inactive			inactive	inactive	inactive	inactive	inactive
CCCCCCCCCCCCCCCCO	inactive	inactive	inactive		inactive		inactive	inactive		inactive
CN(C)c1ccc(O)c2c1C[C@H]1C[C@H]3[C@H](N(C)C)C(=O)C(C(N)=O)=C(O)[C@@]3(O)C(=O)C1=C2O	inactive	inactive and 7.7 µM (active)	inactive		inactive	inactive	inactive	inactive	inactive	

From PubChem BioAssay (Tox21)
